# Results published in PubChem BioAssay (NCATS).
# Unmarked numbers belong to inactive results. Inconclusive results are not listed. The source made the active and inactive calls. Unless noted, calls follow the shape of the dose curve; as a rule, active = well fitted curve in the direction sought with a large enough effect; inconclusive = small, poorly fitted or top-dose-only effect, or another doubt; inactive = no such curve, though single readings can be large; an effect the other way counts as inactive or inconclusive.
# How the values were obtained:
# [1] = qHTS for Inhibitors of Plasmodium falciparum (DD2) proliferation (AID 504314)
# Outline: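 Normalization used 0.29 uM artemisinin as full inhibition and DMSO as baseline. Parasitized erythrocytes were exposed to compounds for 72 h (37C, 5% CO2), then lysed with saponin/Triton buffer containing SYBR Green I.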
# [2] = qHTS for Inhibitors of Plasmodium falciparum (7G8) proliferation (AID 504316)
# Outline: (§1)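 Parasite growth measured as SYBR Green DNA fluorescence (ex 485, em 535 nm) after overnight lysis following 72 h culture at 37 °C, 0.3% parasitemia, 2.5% hematocrit. Values normalized against DMSO and 0.29 uM artemisinin controls, with plate-stack correction.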
# [3] = qHTS for Inhibitors of Plasmodium falciparum (HB3) proliferation (AID 504318)
# Outline: as §1
# [4] = qHTS for Inhibitors of Plasmodium falciparum (GB4) proliferation (AID 504315)
# Outline: as §1
# [5] = system: Zika virus NS2B-NS3 protease (linked construct); assay: Primary screen NINDS Rhodamine qHTS for Zika virus inhibitors (AID 1347160)
# Outline: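 Single-chain NS2B-NS3 protease, 25 nM, pH 8.0; compounds preincubated 15 min. Activity: Rhodamine110 release from 1.5 microM substrate over 15 min, room temperature, data fitted to 4-parameter Hill.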
# [6] = OV-KATE Cancer Cell Toxicity qHTS against the NCATS CANVASS Library (AID 1347345)
# Outline: (§2)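 Step one: seed 1000 cells per well. Step two: incubate 4 h. Step three: add test compounds in 11 concentrations. Step four: culture 72 h, then add CellTiter-Glo and record luminescence after 15min.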
# [7] = HPAF-II Cancer Cell Toxicity qHTS against the NCATS CANVASS Library (AID 1347346)
# Outline: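 Cytotoxicity read-out was CellTiter-Glo luminescence after 72 h at 37 degrees C exposure of HPAF-II cells (1000/well) to compounds in an 11-point titration.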
# [8] = UWB1.289 Cancer Cell Toxicity qHTS against the NCATS CANVASS Library (AID 1347347)
# Outline: as §2
# [9] = OV-SAHO Cancer Cell Toxicity qHTS against the NCATS CANVASS Library (AID 1347348)
# Outline: as §2
# [10] = Panc-1005 Cancer Cell Toxicity qHTS against the NCATS CANVASS Library (AID 1347349)
# Outline: as §2
# [11] = U-118MG Cancer Cell Toxicity qHTS against the NCATS CANVASS Library (AID 1347351)
# Outline: as §2
# [12] = COV-362 Cancer Cell Toxicity qHTS against the NCATS CANVASS Library (AID 1347352)
# Outline: (§3)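 Toxicity was measured as CellTiter-Glo luminescence after 72 h exposure to an 11-point compound series. Compound was added to 1000 cells/well 4 h after seeding.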
# [13] = UWB1.289-WTBRCA1 Cancer Cell Toxicity qHTS against the NCATS CANVASS Library (AID 1347354)
# Outline: as §3
# [14] = HPAF-II 24hr Apoptosis Induction qHTS against the NCATS CANVASS Library (AID 1347356)
# Outline: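 Caspase-Glo 3/7 luminescence, read after 15 min room-temperature development, measures apoptosis in HPAF-II cells treated 24 h at 37 degrees C with an 11-point concentration series; 500 cells/well; doxorubicin control.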
# [15] = HPAF-II 12hr Apoptosis Induction qHTS against the NCATS CANVASS Library (AID 1347358)
# Outline: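 Caspase-3/7 activation by DEVD-substrate luminescence (Caspase-Glo 3/7, 15 min, room temperature) after a 12-hour compound exposure in 11 concentrations, of HPAF-II pancreatic cells seeded at 500/well in DMEM with 10% FBS.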
# [16] = HEK293 24hr Apoptosis Induction qHTS against the NCATS CANVASS Library (AID 1347359)
# Outline: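 HEK293 cells, 500 per well, exposed to an 11-point compound series for 24 hours at 37 degrees C. Caspase 3/7 activity read by Caspase-Glo luminescence (DEVD substrate) after 15 min at room temperature.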
# [17] = HPAF-II 18hr Apoptosis Induction qHTS against the NCATS CANVASS Library (AID 1347360)
# Outline: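 Caspase-Glo 3/7 luminescence (DEVD substrate) after 15 min RT; HPAF-II, 500 cells/well, 18 h compound exposure at 37 degrees C, qHTS series; doxorubicin control 0.1nM - 4uM.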
# [18] = HEK293 12hr Apoptosis Induction qHTS against the NCATS CANVASS Library (AID 1347361)
# Outline: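 500 HEK293 cells/well; cpds pin-transferred, 11-pt conc series; 12 h, 37 degrees C/5% CO2; Caspase-Glo 3/7 added, 15 min RT dark; luminescence.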
# [19] = system: NAD(P)H diaphorase (Clostridium kluyveri); assay: Diaphorse counterscreen qHTS: Assay Interference Panel against the NCATS CANVASS Library (AID 1347362)
# Outline: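 Clostridium kluyveri diaphorase in PBS + 0.01% Tween-20 preincubated 15 min with compounds. Resazurin and NADH then added for 5 min at room temperature in the dark; resorufin fluorescence read (ex 525, em 598).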
# [20] = target: Luciferin 4-monooxygenase (Photinus pyralis) (UniProt P08659); assay: Firefly luciferase counterscreen qHTS: Assay Interference Panel against the NCATS CANVASS Library (AID 1347363)
# Luciferin 4-monooxygenase (Photinus pyralis), sequence (P08659 whole entry, looked up): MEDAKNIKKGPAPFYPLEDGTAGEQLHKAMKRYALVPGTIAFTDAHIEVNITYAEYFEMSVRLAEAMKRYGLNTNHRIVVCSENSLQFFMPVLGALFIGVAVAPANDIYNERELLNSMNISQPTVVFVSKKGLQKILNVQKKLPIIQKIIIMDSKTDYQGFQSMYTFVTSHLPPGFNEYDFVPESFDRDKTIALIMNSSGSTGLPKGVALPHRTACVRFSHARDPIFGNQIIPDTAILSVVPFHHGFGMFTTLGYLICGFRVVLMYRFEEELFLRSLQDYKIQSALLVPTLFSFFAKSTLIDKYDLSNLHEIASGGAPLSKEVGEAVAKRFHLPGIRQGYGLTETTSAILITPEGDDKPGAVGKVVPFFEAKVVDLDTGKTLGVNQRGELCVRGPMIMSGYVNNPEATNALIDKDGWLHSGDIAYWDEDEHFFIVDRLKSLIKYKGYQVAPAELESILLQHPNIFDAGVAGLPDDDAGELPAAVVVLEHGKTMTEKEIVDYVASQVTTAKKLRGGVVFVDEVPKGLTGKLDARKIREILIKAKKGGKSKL
# Outline: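 Purified P. pyralis luciferase (0.04 ug/mL, 4x reagent) added to Tris-acetate buffer with 0.013 mM D-luciferin, 0.013 mM ATP and 13.3 mM Mg-acetate; compounds preincubated 15 min, then luminescence read after 5 min, RT.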
# [21] = KB-8-5-11 Cancer Cell Toxicity qHTS against the NCATS CANVASS Library (AID 1347364)
# Outline: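 Viability read as CellTiter-Glo luminescence after 72 h at 37 °C, 5% CO2. 11-point compound series on 500 KB-8-5-11 cells/well in DMEM/10% FBS. Follow-up plating included 1 uM tariquidar in the medium.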
# [22] = KB-3-1 Cancer Cell Toxicity qHTS against the NCATS CANVASS Library (AID 1347366)
# Outline: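 500 KB-3-1 cells/well; compounds pin-transferred, 11-pnt series; 72 hr, 37C/5% CO2; CellTiter-Glo, 10 min RT; luminescence read-out.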
# [23] = qHTS for ATAD5 Agonist screened against the NCATS CANVASS Library (AID 1347367)
# Outline: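 Luminescence read-out: ATAD5-driven luciferase in stably transfected HEK 293T cells, which rises post-transcriptionally with DNA damage. Cells were exposed 16hr at 37C to test compound; a CellTiter-Fluor fluorescence read (1hr) measured viability first.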
# [24] = MCF7 Cancer Cell Toxicity qHTS against the NCATS CANVASS Library (AID 1347369)
# Outline: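 Luminescent ATP signal (CellTiterGlo) served as the cytotoxicity read-out after MCF7 breast cancer cells had been incubated 72 hr at 37C with natural products in an 11-point titration.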
# [25] = qHTS for ATAD5 Antagonist screened against the NCATS CANVASS Library (AID 1347370)
# Outline: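 Compounds (11-point) co-dosed with 10 µM 5-FUrd for 16 h at 37 °C onto HEK293T-ATAD5 luciferase reporter cells. Viability measured by CellTiter-Fluor fluorescence, then ATAD5 reporter signal by luminescence.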
# [26] = J3T Cancer Cell Toxicity qHTS against the NCATS CANVASS Library (AID 1347371)
# Outline: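 Cytotoxicity read as CellTiterGlo ATP luminescence after 72 h incubation (37C, 5% CO2) of J3T canine glioma cells (500/well) with an 11-point compound series.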
# [27] = target: Nuclear receptor subfamily 1 group I member 3 (Homo sapiens) (UniProt Q14994); assay: qHTS for Constitutive Androstane Receptor (CAR) Antagonist screened against the NCATS CANVASS Library (AID 1347372)
# Nuclear receptor subfamily 1 group I member 3 (Homo sapiens), sequence (Q14994 whole entry, looked up): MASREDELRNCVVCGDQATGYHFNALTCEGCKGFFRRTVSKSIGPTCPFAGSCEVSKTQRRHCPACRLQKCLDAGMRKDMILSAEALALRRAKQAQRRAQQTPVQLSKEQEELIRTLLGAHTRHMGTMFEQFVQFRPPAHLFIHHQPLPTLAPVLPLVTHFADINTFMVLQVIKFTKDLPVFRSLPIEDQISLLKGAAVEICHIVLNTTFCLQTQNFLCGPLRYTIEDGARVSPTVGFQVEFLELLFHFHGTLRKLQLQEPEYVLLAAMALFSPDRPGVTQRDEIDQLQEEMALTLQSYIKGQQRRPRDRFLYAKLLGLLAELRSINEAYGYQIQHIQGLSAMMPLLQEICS
# Outline: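 Luminescence readout (ONE-Glo, 30 min RT) of CYP2B6-2.2kb reporter in HepG2-hCAR cells after 24hr, 37C treatment with compound against 50 nM CITCO; CellTiter-Fluor viability read beforehand.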
# [28] = qHTS for Hypoxia signaling pathway (HIF-1) agonists against the NCATS CANVASS Library (AID 1347375)
# Outline: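 Beta-lactamase reporter under HRE control in ME-180 cells; compounds (11-point qHTS series) added after 5 hrs plating, then 17 hrs at 37C. FRET substrate read after 2 hr; same-well CellTiter-Glo luminescence gave viability and normalization.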
# [29] = 10-beta competent E. coli microbial cell viability qHTS against the NCATS CANVASS Library (AID 1347376)
# Outline: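 Read-out: BacTiter-Glo ATP luminescence, taken 20 min after reagent addition. Beforehand, 10-beta competent E. coli at 0.2 OD had been incubated overnight at 37C with compounds at 11 concentrations.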
# [30] = DH5-alpha competent E. coli microbial cell viability qHTS against the NCATS CANVASS Library (AID 1347377); conditions: outcome: at 46.1 µM (top of the series)
# Outline: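 Bacterial viability as ATP-dependent luminescence (BacTiter-Glo), read after overnight 37 °C exposure of DH5-alpha competent E. coli to compounds in 11-point titration.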
# [31] = Inflammasome Signaling qHTS Counterscreen: IL-1-beta AlphaLISA counterscreen against the NCATS CANVASS Library (AID 1347381)
# Outline: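 Purified IL-1-beta (4 pg/well) + compound, 11-pt conc. series; acceptor beads 6 ug/mL + biotin-Ab 0.6 nM final, 1 h RT; SA-donor 24 ug/ml final, 30 min dark RT; read ex 680/em 615.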
# [32] = Cytotoxicity qHTS for assessment of Hepg2 cells membrane integrity screened against the NCATS CANVASS Library (AID 1347387)
# Outline: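 Membrane damage quantified as fluorescent LDH-release signal (ex 560, em 590 nm) in HepG2 cells treated 5 hr at 37C. qHTS format, 11 concentrations spanning 0.59 nM - 46 uM final, cells plated at 2000 per well the night before.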
# [33] = qHTS assay for small molecule disruptors of mitochondrial membrane potential screened against the NCATS CANVASS Library (AID 1347389)
# Outline: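 Mitochondrial membrane potential in HepG2: 1 h compound treatment (11-point concentration series), 30 min m-MPI dye at 37C, then dual fluorescence of J-aggregates (ex 540/em 590) and monomers (ex 490/em 535); lower red/green ratio indicates depolarization.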
# [34] = qHTS for activators of Nrf2/ARE signaling pathway screened against the NCATS CANVASS Library (AID 1347391)
# Outline: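 Eleven-point qHTS, 16 h treatment of HepG2 cells carrying an ARE-driven beta-lactamase reporter; CCF4 ratio read (405 nm excitation, 460 and 530 nm emission), with CellTiter-Glo ATP luminescence for viability.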
# [35] = Vero-766 cells viability qHTS against the NCATS CANVASS Library: Counterscreen for Zika virus inhibition assay (AID 1347394)
# Outline: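 CellTiter-Glo luminescence, lower signal indicating cytotoxicity. Vero 766 cells without Zika virus, 1000 cells/well, plated overnight, then treated 72 h at 37C across an 11-point series.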
# [36] = qHTS for inhibitors of Wild type Zika virus screened against the NCATS CANVASS Library (AID 1347396)
# Outline: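 Using ATP-based luminescence (CellTiter Glo), this screen scores rescue of Vero 766 cells from wild-type Zika killing at 72 h post-infection. Compounds are tested in a concentration series.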
# [37] = Viability qHTS for inhibitors of the SERCaMP assay screened against the NCATS CANVASS Library (AID 1347400)
# Outline: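 CellTiter-Glo luminescence measured cytotoxicity after 48 h at 37C of compound treatment (11-point series). Cells were SH-SY5Y-GLuc SERCaMP MJH297 derivatives, seeded at 1000 per well 4 h beforehand.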
# [38] = Redox Reaction Profiling qHTS: Assay Interference Panel against the NCATS CANVASS Library (AID 1347401)
# Outline: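 Fluorescence read-out (525 nm excitation, 598 nm emission) at time zero and after 15 min in the dark tracked resorufin formation. Mix: 5 uM resazurin, 200 uM DTT, HEPES pH 7.3 buffer with NaCl.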
# [39] = qHTS for inhibitors of Rabies Virus screened against the NCATS CANVASS Library (AID 1347402; calls by dose curve)
structure (smiles),measurement,setting,value
CCOC(=O)[C@@]12[C@@H]3[C@@H](CCN3C(=O)N[C@H]1c1ccccc1)C2(C)C,outcome,[1],inactive
same,outcome,[2],inactive
same,Potency,[3],inactive
COC(=O)C1C2CC(C)C(c3ccccc32)N1C(=O)C(F)(F)F (centres undefined),outcome,[1],inactive
same,outcome,[4],inactive
same,outcome,[2],inactive
same,Potency,[3],inactive
CO[C@H](c1ccccc1)[C@H]1NC(=O)C(C)NC(=O)C(C[C@@H](C)CO)N(C)C(=O)[C@@H](C(O)c2cn(C(C)(C)C3CO3)c3ccccc23)NC(=O)C(C(C)C=C(C)C)NC(=O)C(CC(C)C)N(C)C(=O)C(C(C)C)NC1=O (some centres undefined),Potency,[5],21.6 µM (active)
same,Potency,[6],inactive
same,Potency,[7],inactive
same,Potency,[8],inactive
same,Potency,[9],inactive
same,Potency,[10],inactive
same,Potency,[11],inactive
same,Potency,[12],inactive
same,Potency,[13],inactive
same,outcome,[14],inactive
same,outcome,[15],inactive
same,Potency,[16],inactive
same,outcome,[17],inactive
same,Potency,[18],inactive
same,outcome,[19],inactive
same,outcome,[20],inactive
same,Potency,[21],inactive
same,Potency,[22],inactive
same,Potency,[23],inactive
same,Potency,[24],inactive
same,Potency,[25],inactive
same,Potency,[26],inactive
same,Potency,[27],inactive
same,Potency,[28],inactive
same,outcome,[29],inactive
same,outcome,[30],inactive
same,outcome,[31],inactive
same,outcome,[32],inactive
same,Potency,[33],inactive
same,Potency,[34],inactive
same,Potency,[35],inactive
same,Potency,[36],inactive
same,Potency,[37],inactive
same,Potency,[38],inactive
same,outcome,[39],inactive
COC(=O)[C@@]1(C=C2c3ccc(F)cc3[C@@H](OC)[C@@H]2C)[C@@H]2c3ccccc3O[C@@H]21,outcome,[4],inactive
COC(=O)C1(C)C2CC(C)C(c3ccccc32)N1C(=O)C(F)(F)F (centres undefined),outcome,[1],inactive
same,outcome,[4],inactive
same,outcome,[2],inactive
same,Potency,[3],inactive
COC(=O)C1=C2CCCO[C@H]2[C@@H]2[C@@H](C)[C@H](OC)c3ccccc3[C@@H]12,outcome,[1],inactive
same,outcome,[4],inactive
same,outcome,[2],inactive
C=C(C)C(=O)CP(=O)(OCC)OCC,outcome,[1],inactive
same,outcome,[4],inactive
same,outcome,[2],inactive
same,Potency,[3],inactive
